The source of these data is ChEMBL document CHEMBL3988442, “University of Dundee, Small-Polar-MMV Screening Library” (2021).

The structures appear in SMILES notation. For part of these data: Entries with a potency or affinity are not part of this list. Bounds are passed on as bounds.

The target of assay [1] is T1, Methionyl-tRNA synthetase, putative (Leishmania donovani (strain BPK282A1)) (UniProt E9BF75).
T1 sequence (whole entry): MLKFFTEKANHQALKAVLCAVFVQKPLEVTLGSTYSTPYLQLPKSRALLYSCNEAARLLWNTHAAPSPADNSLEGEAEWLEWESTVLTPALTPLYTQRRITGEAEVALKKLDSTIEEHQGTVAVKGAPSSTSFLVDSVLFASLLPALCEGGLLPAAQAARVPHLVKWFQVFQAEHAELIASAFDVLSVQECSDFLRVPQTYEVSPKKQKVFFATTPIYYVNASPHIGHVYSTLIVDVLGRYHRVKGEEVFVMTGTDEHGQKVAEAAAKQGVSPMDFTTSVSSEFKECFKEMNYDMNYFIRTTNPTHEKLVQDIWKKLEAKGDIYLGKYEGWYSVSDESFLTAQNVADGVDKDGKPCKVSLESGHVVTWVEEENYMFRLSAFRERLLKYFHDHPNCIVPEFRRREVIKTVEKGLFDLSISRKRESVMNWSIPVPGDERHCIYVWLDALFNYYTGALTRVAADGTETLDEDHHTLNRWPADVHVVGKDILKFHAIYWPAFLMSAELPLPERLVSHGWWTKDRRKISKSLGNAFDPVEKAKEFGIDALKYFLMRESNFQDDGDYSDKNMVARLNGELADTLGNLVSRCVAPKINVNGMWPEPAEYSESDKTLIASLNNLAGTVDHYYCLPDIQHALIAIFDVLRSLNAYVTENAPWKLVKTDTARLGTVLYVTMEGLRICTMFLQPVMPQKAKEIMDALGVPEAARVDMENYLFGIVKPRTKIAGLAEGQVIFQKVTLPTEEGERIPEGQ
As to the kind of experiment: Leishmania donovani Methionine tRNA synthetase (LdMetRS):v7. Dose response assay. Format: functional. Further details: conc 80 nM, time 150 minutes.

The target of assay [2] is Protein translocase subunit SecA (Escherichia coli (strain K12)) (UniProt P10408). Put plainly: Assay to Identify E. coli SecA ATPase Inhibitors. Format: functional. Also on record: scale not given: direction of the effect not stated beside the values. The following applies: 30 µM.
In assay [3] the target is T2, Ubiquitin-activating enzyme e1, putative (Leishmania donovani (strain BPK282A1)) (UniProt E9BSI1).
T2 sequence (whole entry): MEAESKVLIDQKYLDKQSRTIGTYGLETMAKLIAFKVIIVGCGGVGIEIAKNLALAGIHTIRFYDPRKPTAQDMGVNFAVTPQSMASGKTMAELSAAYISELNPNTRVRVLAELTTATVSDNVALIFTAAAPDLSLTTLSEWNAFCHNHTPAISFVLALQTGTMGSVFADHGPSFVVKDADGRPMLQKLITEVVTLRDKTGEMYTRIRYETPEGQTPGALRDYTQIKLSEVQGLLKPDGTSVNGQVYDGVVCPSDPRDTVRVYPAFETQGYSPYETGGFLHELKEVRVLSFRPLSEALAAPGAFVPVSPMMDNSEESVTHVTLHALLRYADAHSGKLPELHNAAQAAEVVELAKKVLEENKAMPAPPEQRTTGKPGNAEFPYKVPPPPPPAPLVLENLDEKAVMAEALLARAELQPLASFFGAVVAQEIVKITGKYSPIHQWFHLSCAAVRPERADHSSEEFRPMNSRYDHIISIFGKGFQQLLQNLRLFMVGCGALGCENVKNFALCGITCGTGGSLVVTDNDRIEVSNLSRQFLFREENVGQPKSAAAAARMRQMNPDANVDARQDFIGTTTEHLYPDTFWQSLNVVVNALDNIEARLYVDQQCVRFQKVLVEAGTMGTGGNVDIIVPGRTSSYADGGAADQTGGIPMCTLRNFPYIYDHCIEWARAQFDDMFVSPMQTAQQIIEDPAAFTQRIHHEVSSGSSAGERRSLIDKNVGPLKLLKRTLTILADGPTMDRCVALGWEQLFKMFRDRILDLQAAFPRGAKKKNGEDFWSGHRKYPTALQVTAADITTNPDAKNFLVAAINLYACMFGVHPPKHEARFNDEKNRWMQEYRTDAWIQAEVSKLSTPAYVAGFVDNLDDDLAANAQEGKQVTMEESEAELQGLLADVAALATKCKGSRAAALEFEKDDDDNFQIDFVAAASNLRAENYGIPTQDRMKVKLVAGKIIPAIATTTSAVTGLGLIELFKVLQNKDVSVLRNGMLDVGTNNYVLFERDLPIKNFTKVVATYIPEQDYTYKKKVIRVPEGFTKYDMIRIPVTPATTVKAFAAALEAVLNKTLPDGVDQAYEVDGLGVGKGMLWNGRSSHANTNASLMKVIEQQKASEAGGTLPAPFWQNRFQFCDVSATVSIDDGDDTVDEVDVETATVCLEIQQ
Put plainly: Leishmania donovani Ubiquitin Activating Enzyme (LdE1). Format: functional. Further details: scale not given: direction of the effect not stated beside the values. The following applies: 30 µM.

The target of assay [4] is AMP-activated protein kinase, AMPK (Homo sapiens) (UniProt P54646+O43741+P54619+Q9UGJ0+Q9Y478+Q13131+Q9UGI9). As to the kind of experiment: AMP-dependent Kinase enzyme assay. An in vitro enzyme assay that detects ADP turnover that is directly proportional to AMPK activity. This uses naive AMPK that is activated during the assay with MK-8722. Format: functional. Also on record: scale not given: direction of the effect not stated beside the values. To be noted: 30 µM.

For assay [5], the target named is Sialic acid-binding Ig-like lectin 9 (Homo sapiens) (UniProt Q9Y336). Put plainly: Hs-Siglec9 ALPHAscreen SOP 20170721. Further details: scale not given: direction of the effect not stated beside the values. To be noted: 10 µM.
For a further assay, the system named is Trypanosoma cruzi. As to the kind of experiment: Trypanosoma cruzi phosphomannomutase and mannose-1-phosphate guanylyltransferase assay. The format is functional. Further details: scale not given: direction of the effect not stated beside the values. The following applies: 10 µM.
Assay [6] concerns the target T3, Arginase-2, mitochondrial (Homo sapiens) (UniProt P78540).
T3 sequence (whole entry): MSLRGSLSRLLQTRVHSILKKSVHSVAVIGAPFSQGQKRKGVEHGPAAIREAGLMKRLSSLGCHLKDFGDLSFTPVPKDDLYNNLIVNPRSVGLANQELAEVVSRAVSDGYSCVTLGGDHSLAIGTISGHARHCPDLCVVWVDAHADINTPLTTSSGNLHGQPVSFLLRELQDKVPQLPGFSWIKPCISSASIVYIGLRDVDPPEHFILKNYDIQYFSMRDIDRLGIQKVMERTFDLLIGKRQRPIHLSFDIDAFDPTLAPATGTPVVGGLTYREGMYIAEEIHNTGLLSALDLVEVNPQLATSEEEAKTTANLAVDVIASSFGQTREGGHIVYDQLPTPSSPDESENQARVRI
Put plainly: in vitro enzyme assay to detect the production of urea directly proportional to the activity of Arginase II. Format: functional. Further details: scale not given: in the data most compounds retested in dose-response had high values.

Assay [7] concerns the target T4, Proteasome subunit beta (Trypanosoma cruzi) (UniProt O96673).
T4 sequence (whole entry): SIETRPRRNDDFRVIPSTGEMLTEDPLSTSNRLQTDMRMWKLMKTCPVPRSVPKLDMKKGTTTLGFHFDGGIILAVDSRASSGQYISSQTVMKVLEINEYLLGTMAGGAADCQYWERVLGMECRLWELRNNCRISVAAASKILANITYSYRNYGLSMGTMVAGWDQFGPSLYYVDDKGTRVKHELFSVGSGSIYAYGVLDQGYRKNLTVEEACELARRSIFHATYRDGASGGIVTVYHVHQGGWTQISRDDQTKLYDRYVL
As to the kind of experiment: Trypanosoma cruzi proteasome chymotrypsin-like activity (TcProtChymo) assay. Format: functional. Further details: scale not given: in the data most compounds retested in dose-response had high values. The following applies: 9.37 µM.

The species named for a further assay is Homo sapiens. As to the kind of experiment: To identify inhibition of the IFN signalling (Jak-Stat) pathway via expression of an eGFP reporter gene under the control of an IFN-stimulated response element (ISRE) containing MxA promoter. The format is functional. Also on record: scale not given: direction of the effect not stated beside the values. The following applies: 30 µM. (In general: A reporter such as luciferase makes a cellular process visible.)

In assay [8] the target is T5, Tyrosyl-tRNA synthetase, putative (Trypanosoma cruzi (strain CL Brener)) (UniProt Q4DSP6).
T5 sequence (whole entry): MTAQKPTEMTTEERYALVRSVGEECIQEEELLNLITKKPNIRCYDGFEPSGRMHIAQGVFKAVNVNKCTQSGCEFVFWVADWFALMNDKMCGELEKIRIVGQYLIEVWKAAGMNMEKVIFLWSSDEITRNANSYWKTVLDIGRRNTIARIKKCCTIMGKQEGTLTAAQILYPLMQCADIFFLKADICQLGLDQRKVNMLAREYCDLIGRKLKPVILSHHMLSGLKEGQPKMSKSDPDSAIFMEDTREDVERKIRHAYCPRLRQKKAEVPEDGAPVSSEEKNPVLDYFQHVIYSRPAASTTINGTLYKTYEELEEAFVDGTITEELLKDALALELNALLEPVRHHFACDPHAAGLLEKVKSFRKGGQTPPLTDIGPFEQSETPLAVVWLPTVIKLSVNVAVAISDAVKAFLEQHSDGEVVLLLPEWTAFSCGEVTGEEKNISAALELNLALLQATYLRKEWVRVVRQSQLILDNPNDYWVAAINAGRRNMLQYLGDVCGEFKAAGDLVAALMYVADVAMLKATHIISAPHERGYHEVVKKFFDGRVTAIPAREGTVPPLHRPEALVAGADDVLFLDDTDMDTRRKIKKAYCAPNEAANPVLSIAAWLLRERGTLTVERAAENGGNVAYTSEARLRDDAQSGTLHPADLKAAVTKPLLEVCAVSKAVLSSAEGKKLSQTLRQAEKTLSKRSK
As to the kind of experiment: Trypanosoma cruzi tyrosyl tRNA synthetase (TcYRS) _High Tyrosine SOP. Format: functional. Further details: scale not given: in the data most compounds retested in dose-response had high values. To be noted: 30 µM.

The target of assay [9] is T5, Tyrosyl-tRNA synthetase, putative (Trypanosoma cruzi (strain CL Brener)). As to the kind of experiment: Trypanosoma cruzi tyrosyl tRNA synthetase (TcYRS) SOP. Also on record: scale not given: direction of the effect not stated beside the values. The format is functional. The following applies: 30 µM.
Assay [10] concerns the target Chromo domain-containing protein 1 (Saccharomyces cerevisiae (strain ATCC 204508 / S288c) (Baker's yeast)) (UniProt P32657). As to the kind of experiment: ScCHD-1 Enzyme Inhibition Assay. Format: functional. Further details: scale not given: in the data most compounds retested in dose-response had high values. To be noted: 30 µM.

Sequence of Sialic acid-binding Ig-like lectin 9 (Homo sapiens) (Q9Y336 whole entry): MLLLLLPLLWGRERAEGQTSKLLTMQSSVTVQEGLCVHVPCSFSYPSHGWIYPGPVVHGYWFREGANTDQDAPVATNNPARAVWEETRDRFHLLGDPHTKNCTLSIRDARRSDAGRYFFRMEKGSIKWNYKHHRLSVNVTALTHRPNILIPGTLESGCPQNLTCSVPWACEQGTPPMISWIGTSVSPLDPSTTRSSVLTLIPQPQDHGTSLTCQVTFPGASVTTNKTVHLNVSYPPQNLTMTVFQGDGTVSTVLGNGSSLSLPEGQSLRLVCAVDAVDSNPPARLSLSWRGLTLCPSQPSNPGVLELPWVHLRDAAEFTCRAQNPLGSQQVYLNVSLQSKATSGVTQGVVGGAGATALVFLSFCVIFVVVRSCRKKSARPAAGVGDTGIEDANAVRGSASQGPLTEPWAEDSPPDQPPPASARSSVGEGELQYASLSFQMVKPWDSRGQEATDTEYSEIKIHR
Sequence of Chromo domain-containing protein 1 (Saccharomyces cerevisiae (strain ATCC 204508 / S288c) (Baker's yeast)) (P32657 whole entry, the tested form may be a part): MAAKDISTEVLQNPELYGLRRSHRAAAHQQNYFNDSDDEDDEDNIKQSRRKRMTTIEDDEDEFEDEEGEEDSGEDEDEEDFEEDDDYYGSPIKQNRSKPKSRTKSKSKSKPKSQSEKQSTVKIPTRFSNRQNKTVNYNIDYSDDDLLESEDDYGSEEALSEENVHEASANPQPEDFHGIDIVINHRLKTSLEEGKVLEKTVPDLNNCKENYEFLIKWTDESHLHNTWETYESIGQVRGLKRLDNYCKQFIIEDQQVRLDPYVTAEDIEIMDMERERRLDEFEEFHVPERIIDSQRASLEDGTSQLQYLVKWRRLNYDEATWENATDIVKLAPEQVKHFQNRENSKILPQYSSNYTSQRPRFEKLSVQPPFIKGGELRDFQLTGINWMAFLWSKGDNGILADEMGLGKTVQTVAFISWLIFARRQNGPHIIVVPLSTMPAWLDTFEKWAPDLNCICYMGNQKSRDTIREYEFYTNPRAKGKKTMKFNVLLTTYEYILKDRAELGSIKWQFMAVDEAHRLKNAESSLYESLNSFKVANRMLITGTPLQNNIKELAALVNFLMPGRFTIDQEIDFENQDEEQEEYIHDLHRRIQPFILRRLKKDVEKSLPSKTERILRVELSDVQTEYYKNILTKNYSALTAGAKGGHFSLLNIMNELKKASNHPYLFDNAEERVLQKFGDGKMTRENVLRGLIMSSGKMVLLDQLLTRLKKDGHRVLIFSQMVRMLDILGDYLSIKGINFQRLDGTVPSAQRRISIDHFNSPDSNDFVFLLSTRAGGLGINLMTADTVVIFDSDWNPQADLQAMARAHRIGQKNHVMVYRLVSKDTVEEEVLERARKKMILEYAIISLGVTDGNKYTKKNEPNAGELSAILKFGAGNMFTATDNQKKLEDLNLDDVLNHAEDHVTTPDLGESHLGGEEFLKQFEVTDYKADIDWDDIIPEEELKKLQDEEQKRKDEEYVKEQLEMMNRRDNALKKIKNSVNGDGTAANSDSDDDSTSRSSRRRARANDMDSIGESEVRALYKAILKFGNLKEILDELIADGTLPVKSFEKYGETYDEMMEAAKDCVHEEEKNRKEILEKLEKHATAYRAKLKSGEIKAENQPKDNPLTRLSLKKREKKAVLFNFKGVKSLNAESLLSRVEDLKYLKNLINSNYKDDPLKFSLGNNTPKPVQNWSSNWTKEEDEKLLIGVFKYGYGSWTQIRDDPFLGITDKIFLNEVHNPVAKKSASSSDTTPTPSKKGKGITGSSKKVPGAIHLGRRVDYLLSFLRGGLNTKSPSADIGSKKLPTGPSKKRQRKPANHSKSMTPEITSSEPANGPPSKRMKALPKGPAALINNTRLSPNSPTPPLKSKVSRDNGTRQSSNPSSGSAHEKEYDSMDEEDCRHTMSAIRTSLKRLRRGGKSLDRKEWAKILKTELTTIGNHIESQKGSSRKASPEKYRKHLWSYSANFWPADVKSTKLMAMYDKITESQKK
Sequence of Protein translocase subunit SecA (Escherichia coli (strain K12)) (P10408 whole entry): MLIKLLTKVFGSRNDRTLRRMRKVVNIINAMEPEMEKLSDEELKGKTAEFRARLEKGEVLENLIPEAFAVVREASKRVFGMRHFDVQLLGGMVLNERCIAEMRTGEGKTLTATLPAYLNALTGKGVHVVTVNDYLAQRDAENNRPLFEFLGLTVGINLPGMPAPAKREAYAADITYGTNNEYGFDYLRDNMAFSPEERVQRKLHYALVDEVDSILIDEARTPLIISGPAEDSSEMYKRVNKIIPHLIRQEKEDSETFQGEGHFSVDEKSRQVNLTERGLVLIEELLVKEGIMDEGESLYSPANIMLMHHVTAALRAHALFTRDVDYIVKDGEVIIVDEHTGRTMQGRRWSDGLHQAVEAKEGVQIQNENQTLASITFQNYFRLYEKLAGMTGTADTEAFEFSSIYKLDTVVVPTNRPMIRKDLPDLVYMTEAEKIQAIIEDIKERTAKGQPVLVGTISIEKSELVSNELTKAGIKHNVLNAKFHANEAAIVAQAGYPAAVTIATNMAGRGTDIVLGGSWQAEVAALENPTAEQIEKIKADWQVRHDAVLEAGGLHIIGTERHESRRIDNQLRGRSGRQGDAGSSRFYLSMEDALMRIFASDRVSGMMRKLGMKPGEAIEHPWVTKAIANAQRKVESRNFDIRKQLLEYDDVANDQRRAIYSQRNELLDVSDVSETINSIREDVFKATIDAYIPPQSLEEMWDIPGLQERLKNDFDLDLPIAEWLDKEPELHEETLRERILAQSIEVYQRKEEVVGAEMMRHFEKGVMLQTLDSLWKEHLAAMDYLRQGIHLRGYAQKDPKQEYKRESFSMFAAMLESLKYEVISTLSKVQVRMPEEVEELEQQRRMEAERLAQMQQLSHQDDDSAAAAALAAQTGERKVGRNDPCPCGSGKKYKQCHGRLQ

`N#CC1CCCN(c2nc(-c3ccccc3)nc3c2CCNCC3)C1` (stereo unspecified): the PXC50 in assay [1] (MAX_EFFECT 13.59649123) and in assay [1] (MAX_EFFECT 23.4375) was under 4 in each case. The Percent Effect is -2.62% in [2]; -5.48% in assay [3]; -0.435% in [4]; 0.626% in assay [5]; -4.17% in the assay on Trypanosoma cruzi; 2% in assay [6] (33.3 µM). In addition, the Percent Effect in assay [7] was 11.2%; in the assay listed under Homo sapiens, 2.12%; in [8], 4.17%; in assay [9], 3.7%; in assay [10] it was 9.39%.
Turning to `Cc1ccccc1C1(CNc2nnc(C)c(C)c2C#N)CCOCC1`, the PXC50 in [1] (MAX_EFFECT 12.82660333) and in assay [1] (MAX_EFFECT 19.54225352) was under 4 each time. Besides, the Percent Effect in assay [2] is -3.65%; in assay [3], 0%; in assay [4], -11.2%; in [5], 2.86%; with Trypanosoma cruzi, -0.193%; in assay [6] (33.3 µM), -0.952%. The Percent Effect in [7] is 9.31%; in the assay listed under Homo sapiens, 19.4%; in [8], 2.65%; in assay [9] it was 0%; in [10], -3.83%.
On to `c1ccc(COC2CCN(c3cncc(-n4cccn4)n3)CC2)cc1`, for which the PXC50 in assay [1] (MAX_EFFECT 8.551068884) and in [1] (MAX_EFFECT 14.26056338) was under 4 each time. The Percent Effect in assay [2] is -2.59%; in assay [3], 5.41%; in assay [4], -5.76%; in [5], -7.06%; in the assay on Trypanosoma cruzi, 4.3%; in [6] (33.3 µM), 2.08%. Moreover, the Percent Effect in assay [7] was 19.2%; in the assay listed under Homo sapiens, 14.3%; in assay [8] it was 8.91%; in [9], 13.4%; in assay [10] it was -2.69%.
For `CCn1c(Nc2ccccc2OC)nc2c(C)nn(C)c2c1=O`, the Percent Effect is -1.82% in [2]; 6.67% in [3]; 3.08% in assay [4]; -2.73% in [5]; -6.88% in the assay on Trypanosoma cruzi; -9.19% in assay [6] (30 µM). The Percent Effect was -4.4% in [6] (33.3 µM); 16.3% in assay [7]; 10.6% in the assay listed under Homo sapiens; 8.47% in [8]; 10.3% in assay [9]; -10.1% in assay [10].
